# Experimental data from the supplement of paper PMC8728848.
# The sample as a whole holds a higher share of the strongest signals than the screen did.
# B1: SP8524D-bot-399-27-399 (Bacteroides ovatus) (protein)
# chain: DAKYDTLDTHAYIEEALSSTSQKVTVQATGESFTTLNVHLSNLSSTDNHYKLVTDQSVLDTYNHINGTGYIMLPKDYYTLPETITVKAGQYAADALSIALKAFSQEMMKSGESYALPVKLVLQDGSISPMENTGTFVILAESIIEFSAPMFVGAPSLKANKFTESPETYSQYTIEVRFQVANTADRDRAVFKNGGDDANFILLRFEDPQSDNENYKAHSLVQIVGRNRLYLNPSNSFKPNEWQHLALVCDGSNYRLYINGVDSGVLSIPTGATTFSDVNWFCLGDDSYSRWGNCKILMSEARIWSVVRSASQIQNNMTQVSPKSVGLEAYWRFNEGQGNVFEDATGKGHTLTTSATPTWIDGILSTDKSTEWK
# Legend:
# Experiment in all cases: glycan array binding signal (z-score within array); higher = stronger binding
# Details in all cases: glycan notation: IUPAC condensed, linker removed
# [1] = biological target: Fuc(a1-2)Gal(b1-3)GlcNAc(b1-3)[Gal(b1-4)GlcNAc(b1-6)]Gal(b1-4)Glc
# Procedure, shortened: (§1)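 Glycan array data came from 3228 arrays in the Consortium for Functional Glycomics database, and only arrays with an available protein sequence were kept. Glycan names were put into IUPAC-condensed notation, and columns mapping to the same glycan were averaged. The binding signal is a within-array Z-score, averaged across arrays of one protein sequence run at different concentrations or buffers and across linkers. A negative Z-score can be read as non-binding.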
# [2] = biological target: Fuc(a1-2)Gal(b1-3)GlcNAc(b1-3)[Neu5Ac(a2-6)Gal(b1-4)GlcNAc(b1-6)]Gal(b1-4)Glc
# Procedure, shortened: as §1
# Fuc(a1-2)Gal(b1-4)Glc = biological target: Fuc(a1-2)Gal(b1-4)Glc
# Procedure, shortened: as §1
# [3] = biological target: Fuc(a1-2)Gal(b1-4)GlcNAc(b1-3)Gal(b1-4)GlcNAc(b1-3)Gal(b1-4)GlcNAc
# Procedure, shortened: as §1
# Fuc(a1-2)[Gal(a1-3)]Gal = biological target: Fuc(a1-2)[Gal(a1-3)]Gal
# Procedure, shortened: as §1
# [4] = biological target: Fuc(a1-2)[Gal(a1-3)]Gal(b1-3)GlcNAc(b1-6)GalNAc
# Procedure, shortened: as §1
# [5] = biological target: Fuc(a1-2)[Gal(a1-3)]Gal(b1-4)GlcNAc(b1-6)GalNAc
# Procedure, shortened: as §1
# [6] = biological target: Fuc(a1-2)[GalNAc(a1-3)]Gal(b1-3)GlcNAc(b1-2)Man(a1-3)[Fuc(a1-2)[GalNAc(a1-3)]Gal(b1-3)GlcNAc(b1-2)Man(a1-6)]Man(b1-4)GlcNAc(b1-4)[Fuc(a1-6)]GlcNAc
# Procedure, shortened: as §1
# [7] = biological target: Fuc(a1-2)[GalNAc(a1-3)]Gal(b1-4)GlcNAc(b1-3)[Fuc(a1-2)[GalNAc(a1-3)]Gal(b1-4)GlcNAc(b1-6)]GalNAc
# Procedure, shortened: as §1
# [8] = biological target: Fuc(a1-3)[GalNAc(b1-4)]GlcNAc
# Procedure, shortened: as §1
# Fuc(a1-4)GlcNAc = biological target: Fuc(a1-4)GlcNAc
# Procedure, shortened: as §1
# Gal(a1-3)Gal(b1-4)GlcNAc = biological target: Gal(a1-3)Gal(b1-4)GlcNAc
# Procedure, shortened: as §1
# [9] = biological target: Gal(a1-3)[Gal(a1-4)]Gal(b1-4)GlcNAc
# Procedure, shortened: as §1
# [10] = biological target: Gal(b1-3)GlcNAc(b1-3)Gal(b1-4)Glc
# Procedure, shortened: as §1
# [11] = biological target: Gal(b1-3)GlcNAc(b1-3)Gal(b1-4)[Fuc(a1-3)]GlcNAc
# Procedure, shortened: as §1
# [12] = biological target: Gal(b1-3)[Fuc(a1-4)]GlcNAc(b1-2)Man
# Procedure, shortened: as §1
# [13] = biological target: Gal(b1-3)[GlcNAc(b1-6)]GalNAc
# Procedure, shortened: as §1
# [14] = biological target: Gal(b1-4)GalNAc(a1-3)[Fuc(a1-2)]Gal(b1-4)GlcNAc
# Procedure, shortened: as §1
# [15] = biological target: Gal(b1-4)GlcNAc(b1-2)Man(a1-3)[GlcNAc(b1-4)][Gal(b1-4)GlcNAc(b1-2)Man(a1-6)]Man(b1-4)GlcNAc(b1-4)GlcNAc
# Procedure, shortened: as §1
# [16] = biological target: Gal(b1-4)GlcNAc(b1-3)Gal(b1-4)GlcNAc(b1-3)Gal(b1-4)GlcNAc(b1-3)Gal(b1-4)GlcNAc(b1-3)Gal(b1-4)GlcNAc(b1-2)[Gal(b1-4)GlcNAc(b1-3)Gal(b1-4)GlcNAc(b1-3)Gal(b1-4)GlcNAc(b1-3)Gal(b1-4)GlcNAc(b1-3)Gal(b1-4)GlcNAc(b1-6)]Man(a1-6)[Gal(b1-4)GlcNAc(b1-3)Gal(b1-4)GlcNAc(b1-3)Gal(b1-4)GlcNAc(b1-3)Gal(b1-4)GlcNAc(b1-3)Gal(b1-4)GlcNAc(b1-2)Man(a1-3)]Man(b1-4)GlcNAc(b1-4)[Fuc(a1-6)]GlcNAc
# Procedure, shortened: as §1
# [17] = biological target: Gal(b1-4)GlcNAc(b1-3)Gal(b1-4)GlcNAc(b1-6)[Gal(b1-3)]GalNAc
# Procedure, shortened: as §1
# Gal3S4S(b1-4)GlcNAc = biological target: Gal3S4S(b1-4)GlcNAc
# Procedure, shortened: as §1
# Gal3S6S(b1-4)GlcNAc = biological target: Gal3S6S(b1-4)GlcNAc
# Procedure, shortened: as §1
# Gal4S(b1-4)GlcNAc = biological target: Gal4S(b1-4)GlcNAc
# Procedure, shortened: as §1
# [18] = biological target: GalNAc3S(b1-4)[Fuc(a1-3)]GlcNAc
# Procedure, shortened: as §1
# [19] = biological target: GlcNAc(b1-2)[GlcNAc(b1-4)]Man(a1-3)[GlcNAc(b1-2)Man(a1-6)]Man(b1-4)GlcNAc(b1-4)GlcNAc
# Procedure, shortened: as §1
# [20] = biological target: GlcNAc(b1-2)[GlcNAc(b1-4)]Man(a1-3)[GlcNAc(b1-4)][GlcNAc(b1-2)Man(a1-6)]Man(b1-4)GlcNAc(b1-4)GlcNAc
# Procedure, shortened: as §1
# [21] = biological target: GlcNAc(b1-2)[GlcNAc(b1-4)]Man(a1-3)[GlcNAc(b1-4)][GlcNAc(b1-2)[GlcNAc(b1-6)]Man(a1-6)]Man(b1-4)GlcNAc(b1-4)GlcNAc
# Procedure, shortened: as §1
# [22] = biological target: GlcNAc(b1-2)[GlcNAc(b1-4)]Man(a1-3)[GlcNAc(b1-4)][GlcNAc(b1-2)[GlcNAc(b1-6)]Man(a1-6)]Man(b1-4)GlcNAc(b1-4)[Fuc(a1-6)]GlcNAc
# Procedure, shortened: as §1
# [23] = biological target: GlcNAc(b1-3)Gal(b1-4)GlcNAc(b1-2)[GlcNAc(b1-3)Gal(b1-4)GlcNAc(b1-6)]Man(a1-6)[GlcNAc(b1-3)Gal(b1-4)GlcNAc(b1-2)Man(a1-3)]Man(b1-4)GlcNAc(b1-4)GlcNAc
# Procedure, shortened: as §1
binder,measurement,setting,value
B1,glycan array binding signal (z-score),[1],-0.119
same,glycan array binding signal (z-score),[2],-0.348
same,glycan array binding signal (z-score),Fuc(a1-2)Gal(b1-4)Glc,-0.082
same,glycan array binding signal (z-score),[3],-0.049
same,glycan array binding signal (z-score),Fuc(a1-2)[Gal(a1-3)]Gal,1.34
same,glycan array binding signal (z-score),[4],-0.387
same,glycan array binding signal (z-score),[5],-0.255
same,glycan array binding signal (z-score),[6],-0.246
same,glycan array binding signal (z-score),[7],-0.238
same,glycan array binding signal (z-score),[8],1.02
same,glycan array binding signal (z-score),Fuc(a1-4)GlcNAc,6.02
same,glycan array binding signal (z-score),Gal(a1-3)Gal(b1-4)GlcNAc,-0.463
same,glycan array binding signal (z-score),[9],3.56
same,glycan array binding signal (z-score),[10],-0.359
same,glycan array binding signal (z-score),[11],-0.174
same,glycan array binding signal (z-score),[12],0.35
same,glycan array binding signal (z-score),[13],-0.01
same,glycan array binding signal (z-score),[14],0.229
same,glycan array binding signal (z-score),[15],-0.382
same,glycan array binding signal (z-score),[16],1.02
same,glycan array binding signal (z-score),[17],0.317
same,glycan array binding signal (z-score),Gal3S4S(b1-4)GlcNAc,-0.075
same,glycan array binding signal (z-score),Gal3S6S(b1-4)GlcNAc,0.506
same,glycan array binding signal (z-score),Gal4S(b1-4)GlcNAc,0.045
same,glycan array binding signal (z-score),[18],0.563
same,glycan array binding signal (z-score),[19],16.1
same,glycan array binding signal (z-score),[20],8.43
same,glycan array binding signal (z-score),[21],12.1
same,glycan array binding signal (z-score),[22],2.04
same,glycan array binding signal (z-score),[23],0.455
